# In the library only some 9.2% were active in any assay of this set; here they are far more common.
# SMN2 splice enh: increases expression of the SMN2 splice variant; HEK293 SMN2-luciferase splicing reporter, luminescence, 30-36 h; Potency, µM (doses to about 46.1 µM), without a hit: at the top dose activity change, positive = activation, actives largely listed as activators; 210,000 compounds, 2.8% hits; AID 1458; also: % of control where 0% means no effect; nearly all actives have a fitted effect of over 55% in size
#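 HEK293 cells carry an SMN2 minigene-luciferase reporter in which exon 7 inclusion puts luciferase in frame. Cells were seeded at 2000 cells/well, attached for 10-12 hours, then exposed to compounds for 30-36 hours at 37C before ONE-Glo luminescence.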
# NPC1 prom act: activators of NPC1 promoter. 320,000 compounds, 2.4% hits. AID 485313. Huh7 NPC1 promoter luciferase reporter, 24 h. Potency, µM (doses to about 9.22 µM), for inactives: at the highest dose activation, usual class: activators; also: % of control where 0% means no effect; nearly all actives have a fitted effect of over 60% in size
#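 Luciferase expression driven by the NPC1 promoter was measured in stably transfected Huh7 cells after a 24 h compound incubation, using a luciferase reagent and a luminescence read.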
# ELG1 repair inh: ELG1-dependent DNA repair inhibition; 330,000 compounds, 2.3% hits; AID 504467; Potency, µM (highest dose often 46.1 µM), without a hit: at the highest dose activity change, negative = inhibition, hits mostly inhibitors; HEK293T ELG1-luciferase reporter, luminescence, 16 h; DNA damage induced by 5-fluorouridine; also: % is scaled to controls: 0 for no effect and ±100 for the full control effect; nearly all actives have a fitted effect of over 55% in size
#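 Overnight (16 hr) co-exposure of 2,000 cells/well to 5-fluorouridine and compound at 37 °C preceded detection. Luciferase was quantified via ONE-Glo luminescence; loss of signal denotes inhibition.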
# FLuc modulator: inhibits or activates purified firefly luciferase, miR-21 counter-screen. Potency, µM (top dose mostly 57.5 µM), for the others: at the top dose activity change, negative = inhibition, most hits filed as inhibitors. purified FLuc, Km substrates, luminescence inhibition. 360,000 compounds, 6.9% hits. P08659;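 also: plate controls were vehicle for no effect and reference inhibitor for full effect; nearly all actives have a fitted effect of over 55% in size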
# Target sequence (P08659 whole entry, looked up): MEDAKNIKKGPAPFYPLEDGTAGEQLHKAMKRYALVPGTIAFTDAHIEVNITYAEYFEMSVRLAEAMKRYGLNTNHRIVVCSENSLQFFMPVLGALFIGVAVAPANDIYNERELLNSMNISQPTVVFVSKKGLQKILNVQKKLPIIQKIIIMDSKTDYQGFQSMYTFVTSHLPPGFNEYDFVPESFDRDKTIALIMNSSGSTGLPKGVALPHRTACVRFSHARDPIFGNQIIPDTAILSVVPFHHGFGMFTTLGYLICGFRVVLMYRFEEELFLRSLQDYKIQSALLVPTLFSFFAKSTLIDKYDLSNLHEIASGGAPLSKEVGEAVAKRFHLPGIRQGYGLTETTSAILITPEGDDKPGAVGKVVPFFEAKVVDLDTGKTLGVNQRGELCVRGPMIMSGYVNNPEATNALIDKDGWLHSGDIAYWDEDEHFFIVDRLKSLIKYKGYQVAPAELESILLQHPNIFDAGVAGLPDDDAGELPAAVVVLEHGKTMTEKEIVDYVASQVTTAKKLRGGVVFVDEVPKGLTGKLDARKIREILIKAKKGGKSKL
#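 Purified P. pyralis luciferase, 10 nM final, with Km-level 10 uM D-luciferin and 10 uM ATP in 50 mM Tris acetate pH 7.5, 10 mM Mg acetate, 0.01% Tween-20, 0.05% BSA; 6-point qHTS titration about 60 µM downward; luminescence read.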
# ELG1 genotoxic: genotoxicity induction in ELG1-luciferase HEK293T cells; HEK293T ELG1-luciferase reporter, luminescence, 16 h; Potency, µM (top dose mostly 46 µM), for the others: top-dose activity change, positive = activation, most hits filed as activators; 330,000 compounds, 1.3% hits; AID 504466; also: % of control where 0% means no effect; nearly all actives have a fitted effect of over 60% in size
#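 Cells (2,000/well) expressing the ELG1-luciferase fusion are dosed by pin tool and kept 16 hr at 37 °C, 5% CO2. Signal comes from ONE-Glo luciferase reagent after 30 min at room temperature.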
# Rab9 promoter act: Rab9 promoter activation. Potency, µM (doses to about 9.22 µM), inactives show top-dose activation, negative = inhibition, actives largely listed as activators. 320,000 compounds, 2.8% hits. AID 485297. Huh7 Rab9 promoter-luciferase reporter, luminescence, 24 h; also: % of control where 0% means no effect; nearly all actives have a fitted effect of over 60% in size
#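 Luminescence read-out: Huh7 cells stably expressing Rab9-luciferase, treated 24 h with compound at 37 °C, then lysed with luciferase reagent for 10 min at ambient before reading.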
# Active calls of the source: *; ? = inconclusive; nt = no result given; [ ] = another dose, or the depositor's remark. Calls follow the shape of the dose curve; as a rule, active = well fitted curve in the direction sought with a large enough effect; inconclusive = small, poorly fitted or top-dose-only effect, or another doubt; inactive = no such curve, though single readings can be large; an effect the other way counts as inactive or inconclusive. Potency is read from the fitted curve at half-maximal effect.
SMILES,SMN2 splice enh,NPC1 prom act,ELG1 repair inh,FLuc modulator,ELG1 genotoxic,Rab9 promoter act
Cc1ccc(/C=C(\C#N)c2nc3ccccc3c(=O)[nH]2)cc1,1%,nt,nt,-1%,nt,nt
C=CCOC(=O)C(C#N)c1nc2ccccc2nc1N1CCN(Cc2ccc3c(c2)OCO3)CC1 (centres undefined),?,0%,16µM*,0%,-7%,-4%
O=C1Cc2ccccc2C(=O)N1OCc1ccc(Cl)cc1Cl,12%,4%,21%,24µM*,5%,3%
O=C(NCc1ccccc1)C(=O)Nc1ccc2nc3n(c(=O)c2c1)CCCCC3,11%,nt,nt,3%,nt,nt
O=C(Nc1ccccc1C(=O)NCC1CCCO1)c1ccco1 (centres undefined),26%,0%,-8%,4%,0%,-6%
CC1=CC(C)(C)Nc2ccc(OC(=O)c3cccnc3)cc21,-7%,-10%,0%,-16%,7%,4%
COc1c(C(=O)NNC(=O)c2ccccc2)csc1Br,nt,?,?,11µM*,?,2.8µM*
CCOc1[nH]n(-c2ccccc2)c(=O)c1C=NCC(=O)OC,5%,-2%,-9%,-4%,2%,18%
Cc1cc(C)c2oc(-c3ccc(Cl)c(NC(=O)c4ccc(C#N)cc4F)c3)nc2c1,?,-4%,?,17µM*,9%,-16%
COc1cccc(N2C(=O)CSC23C(=O)N(CC(=O)Nc2cc(C)ccc2C)c2ccccc23)c1 (centres undefined),nt,nt,nt,2%,nt,nt
CCCCn1c(N)c(N(CCOC)C(=O)CSc2n[nH]c(-c3ccc(C)cc3)n2)c(=O)[nH]c1=O,nt,-4%,3%,3%,2%,-2%
CC1CC(C)CN(C(=O)COC(=O)/C=C/c2cccc([N+](=O)[O-])c2)C1 (centres undefined),nt,-4%,-8%,-8%,2%,6%
Cc1ccc([C@@H]2[C@@H]3C(=O)N(c4ccccc4)C(=O)[C@@H]3[C@]3(C)C(=O)N(CC4CC4)CC(=O)N23)o1,nt,1%,20%,-3%,-5%,-5%
Nc1nc(-c2ccc(-c3ccccc3)cc2)cs1,0.5µM*,0.79µM*,?,2.4µM*,?,0.4µM*
Cc1cccn2c(=O)c3cc(C(=O)NCCc4ccccc4)c(=N)n(Cc4ccco4)c3nc12,nt,-6%,15µM*,-1%,-8%,-6%
Cc1ccc(C(C(=O)NCC2CCCO2)N(Cc2ccccc2)C(=O)c2ccc(-c3ccccc3)[nH]2)o1 (centres undefined),-8%,-4%,16µM*,1%,-6%,5%
CN(Cc1ccccc1)C(=O)c1ccc(NC(=O)Cc2cccc(NC(=O)C3CCCN(C(=O)C4CCCC4)C3)c2)cc1 (centres undefined),nt,4%,?,-16%,-4%,-9%
N/C(=N\OC(=O)c1cccnc1)c1ccccc1Cl,-33%,23%,?,17µM*,3%,20%
COc1ccc(NC(=O)Nc2nnc(C)s2)cc1,21%,nt,nt,17µM*,nt,nt
COc1cccc(-c2nn(-c3ccccc3)cc2C(=O)NCC(=O)O)c1,4%,1%,-2%,9.5µM*,-4%,-2%
COc1ccc(OC)c(-c2csc(NC(=O)C3=COCCO3)n2)c1,nt,1%,1%,11µM*,-4%,0%
Cc1ccc(N=Cc2c(O)[nH]c3ccccc23)c([N+](=O)[O-])c1,22%,?,?,?,?,0.56µM*
c1cc(-c2nnc3sc(C4CCCCC4)nn23)ccn1,-11%,6%,9.2µM*,3%,-23%,-2%
Cc1ccc2[nH]c(O)c(N=Nc3ccccc3C)c2c1,nt,?,13%,?,0%,21%
Cc1ccc(C)c(C(=O)N(Cc2nc(-c3ccc(Cl)cc3)no2)C(C)C)c1,-28%,1%,21µM*,0%,-8%,-7%
SMILES,SMN2 splice enh,NPC1 prom act,ELG1 repair inh,FLuc modulator,ELG1 genotoxic,Rab9 promoter act
Cc1ccccc1Cn1nnc(-c2ccc3c(c2)OCO3)n1,4µM*,21%,?,15µM*,19%,?
Cc1ccc2nc(-c3ccncc3)[nH]c2c1,nt,2.2µM*,?,8.5µM*,12µM*,?
O=C(NC1=NCCS1)c1cc2ccccc2o1,4µM*,0.32µM*,?,1.2µM*,2.3µM*,0.35µM*
CCCCCN(C(=O)CCC(=O)OCC(=O)c1ccc(C(C)(C)C)cc1)c1c(N)n(CCCC)c(=O)[nH]c1=O,nt,18%,?,?,-2%,24%
Nc1c(C(=O)c2ccc(Br)s2)oc2ccccc12,?,?,?,7.6µM*,?,?
Cc1ccccc1N/C(SCc1ccc(Cl)cc1)=C(/C#N)C(=O)NCc1ccco1,-18%,-6%,?,1%,0%,6%
CCN(CC)S(=O)(=O)c1cccc(C(=O)Nc2nc3cc4c(cc3s2)OCCO4)c1,-77%,-3%,12µM*,9.5µM*,-18%,-6%
CC(=O)Nc1cccc(C(=O)N/N=C/c2ccc(F)cc2)c1,27%[1.84 µM],2.8µM*,?,6µM*,16µM*,1.4µM*
COc1ccc(-c2cn3cc(C(=O)NN)ccc3n2)cc1,nt,?,?,7.6µM*,?,0.32µM*
C/C(=N\NC(=O)c1ccccn1)C12CC3CC(CC(C3)C1)C2,9%,29%,?,15µM*,10%,?
COc1cc(C2CC(=O)c3c([nH]c(C(=O)OC4CCCCC4)c3C)C2)cc(OC)c1OC (centres undefined),nt,nt,nt,1%,nt,nt
O=C(O)COc1ccc(-c2nnn(Cc3ccccc3F)n2)cc1,7%,9%,26%,19µM*,7%,-1%
CNC(=O)/C(C#N)=C/c1ccc(-c2nc3ccccc3s2)o1,nt,2.8µM*,?,?,?,1.4µM*
O=C(N/N=C/c1ccccc1O)c1cccc2ccccc12,nt,-34%,-16%,?,24%,-39%
COc1ccc2c(c1)C(=O)[C@H](OC(=O)NCCc1ccc(OC)c(OC)c1)[C@@H](c1ccc(OC)c(Br)c1)O2,15%,nt,nt,nt,nt,nt
CN(C)C=Nc1ccc2nc3c(cc2c1)[nH]c1ccccc13,nt,1.3µM*,?,1.3µM*,?,1.4µM*
Cc1ccc(/C=C/c2nc3ccccc3[nH]2)cc1,nt,nt,nt,0.076µM*,nt,nt
COc1cc(OC)cc(N2C(=O)N(CC(=O)c3ccc(F)cc3)c3ccccc3S2(=O)=O)c1,nt,nt,nt,-2%,nt,nt
CNC(=O)Cn1c(=O)c2cccn2c2ccc(F)cc21,nt,nt,nt,1%,nt,nt

# Source: PubChem BioAssay (National Center for Advancing Translational Sciences (NCATS))
